Source: PubChem BioAssay AID743314 (Broad Institute, 2014)
Entries with a potency or affinity are not part of this list. Records with an inconclusive call do not appear. Active and inactive are the calls of the source.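 Rule for the calls: active = fitted half-maximal concentration no higher than twice the top tested dose, in every repeat run; inconclusive = repeat runs disagree, poor fit, or flat partial inhibition; inactive = the rest.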

Each compound was assayed against Endoplasmic reticulum aminopeptidase 1 (Homo sapiens) (UniProt Q9NZ08) (assay: ERAP1 aminopeptidase inhibitors, dose response, biochemical, cherry-pick, set 2, plate reader (AID 743314;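 note: 0% = neutral control wells and -100% = L-leucinethiol positive control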)). Details: Recombinant ERAP1, Leu-AMC fluorescence, 60 min; series mostly up to 11 µM.
Sequence of Endoplasmic reticulum aminopeptidase 1 (Homo sapiens) (Q9NZ08 whole entry, looked up): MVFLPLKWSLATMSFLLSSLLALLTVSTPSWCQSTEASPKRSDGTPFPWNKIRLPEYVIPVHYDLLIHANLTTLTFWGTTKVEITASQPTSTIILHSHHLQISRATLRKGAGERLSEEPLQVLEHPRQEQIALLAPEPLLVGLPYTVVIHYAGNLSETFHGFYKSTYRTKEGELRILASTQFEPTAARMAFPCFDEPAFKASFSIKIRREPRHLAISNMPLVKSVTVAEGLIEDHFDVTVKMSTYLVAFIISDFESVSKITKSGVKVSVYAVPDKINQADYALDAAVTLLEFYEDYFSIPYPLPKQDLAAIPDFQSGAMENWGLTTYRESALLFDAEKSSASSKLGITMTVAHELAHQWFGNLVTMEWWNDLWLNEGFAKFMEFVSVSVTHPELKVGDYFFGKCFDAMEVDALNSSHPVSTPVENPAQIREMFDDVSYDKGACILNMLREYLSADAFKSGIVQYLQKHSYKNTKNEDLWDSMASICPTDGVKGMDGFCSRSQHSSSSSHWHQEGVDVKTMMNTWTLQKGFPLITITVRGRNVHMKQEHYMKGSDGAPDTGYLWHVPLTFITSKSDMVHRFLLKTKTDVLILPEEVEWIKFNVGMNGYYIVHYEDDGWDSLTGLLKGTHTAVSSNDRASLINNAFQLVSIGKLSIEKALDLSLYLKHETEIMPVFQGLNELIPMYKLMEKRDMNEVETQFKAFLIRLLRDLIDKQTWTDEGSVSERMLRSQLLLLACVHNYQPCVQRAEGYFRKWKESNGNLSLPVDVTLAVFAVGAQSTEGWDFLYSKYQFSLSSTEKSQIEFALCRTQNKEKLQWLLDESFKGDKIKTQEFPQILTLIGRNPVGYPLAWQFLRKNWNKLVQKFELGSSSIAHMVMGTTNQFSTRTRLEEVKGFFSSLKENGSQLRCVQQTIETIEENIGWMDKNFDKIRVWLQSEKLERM

outcome, inactive:
COc1ccc(-c2cc(=O)oc3cc(OC(C)C(=O)NC(Cc4c[nH]c5ccc(O)cc45)C(=O)O)ccc23)cc1 (centres undefined)
O=c1oc2cc(O)ccc2cc1-c1nc2ccccc2o1
CN1CCN(S(=O)(=O)c2ccc(C3CCCCC3)cc2)CC1
C[C@@H]1CN([C@H](C)CO)C(=O)c2cccc(NC(=O)Nc3ccc(C(F)(F)F)cc3)c2O[C@H]1CN(C)C
Cc1cccc2sc(N(CCCN(C)C)C(=O)c3ccc4ncsc4c3)nc12
C[C@H](CO)N1C[C@H](C)[C@H](CN(C)C)OCCCC[C@H](C)Oc2ccc(NS(=O)(=O)c3ccc(Cl)cc3)cc2C1=O
Cc1cc(C)cc(N2CC(c3nc4ccccc4n3C)CC2=O)c1 (centres undefined)
CN1[C@H](C(=O)N2CCCCC2)[C@@H](CO)[C@@H]2Cn3c(ccc(/C=C/c4ccccc4)c3=O)[C@@H]21
C[C@@H]1CCCCO[C@H](CN(C)C)[C@H](C)CN([C@@H](C)CO)C(=O)c2cc(NS(=O)(=O)c3ccc(Cl)cc3)ccc2O1
COc1ccc(CCC(=O)NC2CCCc3ccccc32)cc1OC (centres undefined)
Cc1ccc(OCC(=O)Nc2ccc(S(=O)(=O)N(C)C3CCN(C)CC3)cc2)c(C)c1
C[C@@H]1CN([C@H](C)CO)C(=O)c2cc(NC(=O)CCN3CCOCC3)ccc2O[C@@H]1CN(C)S(=O)(=O)c1ccccc1
COc1ccc(CN(C)C[C@@H]2OCCCC[C@H](C)Oc3ccc(NS(=O)(=O)c4cccs4)cc3C(=O)N([C@@H](C)CO)C[C@H]2C)cc1
CCCN1[C@@H]2Cn3c(ccc(-c4cccnc4)c3=O)[C@H]1[C@@H](C(=O)NCCc1cn(C)cn1)[C@@H]2CO
C[C@@H]1CN([C@@H](C)CO)C(=O)Cc2cc(NC(=O)Nc3cccc4ccccc34)ccc2O[C@H]1CN(C)Cc1ccc(C(=O)O)cc1
CSc1cccc(NC(=O)CCCNC(=O)c2ccc(Cl)cc2)c1
N#Cc1c(NC(=O)c2cccc(S(=O)(=O)Nc3ccc(C(=O)O)cc3)c2)sc2c1CCCC2
Cc1ccc(NC(=O)C(C)OC(=O)C2CC3CCCC(C2)C3=O)cc1S(=O)(=O)N1CCOCC1 (centres undefined)
C[C@H](CO)N1C[C@H](C)[C@@H](CN(C)C)Oc2c(NC(=O)Nc3ccc(C(F)(F)F)cc3)cccc2C1=O
O=S(=O)(O)c1ccc(N2N=C(c3ccccc3)CC2c2ccccc2)cc1 (centres undefined)
O=C(C[C@H]1CC[C@@H]2[C@H](COC[C@@H](O)CN2C(=O)Nc2cccc(Cl)c2)O1)N1CCCCC1
Cc1noc(C)c1S(=O)(=O)Nc1ccc2c(c1)C(=O)N([C@H](C)CO)C[C@@H](C)[C@@H](CN(C)CC1CCCCC1)OCCCC[C@@H](C)O2
COc1ccc([N+](=O)[O-])cc1NS(=O)(=O)c1cccc(C(=O)O)c1
C[C@@H]1CCCCO[C@@H](CN(C)C)[C@H](C)CN([C@@H](C)CO)C(=O)c2cc(NS(=O)(=O)c3ccc(Cl)cc3)ccc2O1
O=C(C[C@H]1CC[C@@H](NC(=O)Cc2ccccn2)[C@@H](CO)O1)NCCCN1CCOCC1
C[C@H]1CN([C@@H](C)CO)C(=O)Cc2cc(NC(=O)Nc3cccc4ccccc34)ccc2O[C@@H]1CN(C)Cc1ccc(C(=O)O)cc1
C[C@@H]1CCCCO[C@H](CN(C)S(=O)(=O)c2ccccc2)[C@H](C)CN([C@H](C)CO)C(=O)c2cc(NS(=O)(=O)c3ccc(Cl)cc3)ccc2O1
O=C(NCCN1CCCC1)[C@H]1[C@H](CO)[C@H]2Cn3c(cccc3=O)[C@@H]1N2C(=O)NC1CCCC1
Cc1noc(C)c1NC(=O)N(C)C[C@H]1Oc2c(NC(=O)Nc3ccc(F)cc3)cccc2C(=O)N([C@@H](C)CO)C[C@@H]1C
COc1ccc2c3c([nH]c2c1)[C@@H](CO)N(Cc1cc(F)ccc1F)CC31CN(C(=O)CN(C)C)C1
C[C@@H]1CN([C@@H](C)CO)C(=O)c2cc(NS(=O)(=O)c3ccc(Cl)cc3)ccc2O[C@@H](C)CCCCO[C@H]1CN(C)C
C[C@@H]1CN([C@@H](C)CO)C(=O)c2cc(NC(=O)CCN3CCOCC3)ccc2O[C@@H]1CN(C)S(=O)(=O)c1ccccc1
CCN(CC)c1ccc2c(C)c(Cl)c(=O)oc2c1
Cc1cc(C)n2nc(C(=O)Nc3ccc(N4CCOCC4)cc3)nc2n1
O=C(CC1CC1)N1[C@@H](CO)[C@@H](c2ccccc2)C12CN(Cc1cc(F)ccc1F)C2
O=C(C[C@@H]1C=C[C@H](NC(=O)Nc2cccc(F)c2)[C@H](CO)O1)NCC1CCCCC1
N#Cc1ccc(-c2ccc([C@H]3[C@H](CO)N4C(=O)CN(C(=O)C5CC5)C[C@@H]34)cc2)cc1
CCn1cc(CN2CCCC(C(=O)Nc3ccc(-c4nc5ccccc5[nH]4)cc3)C2)c(C)n1 (centres undefined)

Activity change, negative = inhibition, inactive:
O=C(O)c1ccc(N2N=C(c3ccccc3)CC2c2ccccc2)cc1 (centres undefined) -7.44% [at 2.6 µM]
